As usually defined, the inhibition is the relative decrease from the control value, in per cent.

The values that follow come from ChEMBL document CHEMBL1961873, “Compounds: GSK PKIS; Assays: Nanosyn kinase panel” (2012).

In assay [1] the target is T1, Serine/threonine-protein kinase D2 (Homo sapiens) (UniProt Q9BZL6).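 Note: mean value of PRKD2 inhibition, from the GSK PKIS screening panel.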
T1 sequence (whole entry): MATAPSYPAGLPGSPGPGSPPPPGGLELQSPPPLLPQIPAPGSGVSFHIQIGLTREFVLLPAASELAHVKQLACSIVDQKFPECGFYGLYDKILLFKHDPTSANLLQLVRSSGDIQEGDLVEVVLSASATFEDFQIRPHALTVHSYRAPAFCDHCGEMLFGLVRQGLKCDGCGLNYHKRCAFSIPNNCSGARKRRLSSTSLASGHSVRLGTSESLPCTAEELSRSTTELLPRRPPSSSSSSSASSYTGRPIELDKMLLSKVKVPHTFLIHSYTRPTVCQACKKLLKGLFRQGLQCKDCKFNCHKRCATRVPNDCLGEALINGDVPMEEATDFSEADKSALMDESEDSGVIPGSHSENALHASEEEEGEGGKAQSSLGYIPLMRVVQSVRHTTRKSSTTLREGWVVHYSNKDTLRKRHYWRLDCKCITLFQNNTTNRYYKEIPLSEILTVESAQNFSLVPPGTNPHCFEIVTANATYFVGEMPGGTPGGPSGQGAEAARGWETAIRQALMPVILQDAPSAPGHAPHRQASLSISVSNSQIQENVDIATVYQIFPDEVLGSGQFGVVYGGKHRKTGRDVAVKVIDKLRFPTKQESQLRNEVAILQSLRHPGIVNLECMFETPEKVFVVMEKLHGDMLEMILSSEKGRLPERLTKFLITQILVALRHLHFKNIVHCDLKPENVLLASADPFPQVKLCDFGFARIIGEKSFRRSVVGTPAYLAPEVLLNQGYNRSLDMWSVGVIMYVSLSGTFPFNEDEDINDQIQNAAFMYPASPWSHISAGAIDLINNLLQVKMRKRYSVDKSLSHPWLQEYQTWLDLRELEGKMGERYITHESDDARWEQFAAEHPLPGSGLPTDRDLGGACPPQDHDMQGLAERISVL
The note with it: at 1 µM.

Assay [2] concerns the target T2, Serine/threonine-protein kinase D3 (Homo sapiens) (UniProt O94806).
T2 sequence (whole entry): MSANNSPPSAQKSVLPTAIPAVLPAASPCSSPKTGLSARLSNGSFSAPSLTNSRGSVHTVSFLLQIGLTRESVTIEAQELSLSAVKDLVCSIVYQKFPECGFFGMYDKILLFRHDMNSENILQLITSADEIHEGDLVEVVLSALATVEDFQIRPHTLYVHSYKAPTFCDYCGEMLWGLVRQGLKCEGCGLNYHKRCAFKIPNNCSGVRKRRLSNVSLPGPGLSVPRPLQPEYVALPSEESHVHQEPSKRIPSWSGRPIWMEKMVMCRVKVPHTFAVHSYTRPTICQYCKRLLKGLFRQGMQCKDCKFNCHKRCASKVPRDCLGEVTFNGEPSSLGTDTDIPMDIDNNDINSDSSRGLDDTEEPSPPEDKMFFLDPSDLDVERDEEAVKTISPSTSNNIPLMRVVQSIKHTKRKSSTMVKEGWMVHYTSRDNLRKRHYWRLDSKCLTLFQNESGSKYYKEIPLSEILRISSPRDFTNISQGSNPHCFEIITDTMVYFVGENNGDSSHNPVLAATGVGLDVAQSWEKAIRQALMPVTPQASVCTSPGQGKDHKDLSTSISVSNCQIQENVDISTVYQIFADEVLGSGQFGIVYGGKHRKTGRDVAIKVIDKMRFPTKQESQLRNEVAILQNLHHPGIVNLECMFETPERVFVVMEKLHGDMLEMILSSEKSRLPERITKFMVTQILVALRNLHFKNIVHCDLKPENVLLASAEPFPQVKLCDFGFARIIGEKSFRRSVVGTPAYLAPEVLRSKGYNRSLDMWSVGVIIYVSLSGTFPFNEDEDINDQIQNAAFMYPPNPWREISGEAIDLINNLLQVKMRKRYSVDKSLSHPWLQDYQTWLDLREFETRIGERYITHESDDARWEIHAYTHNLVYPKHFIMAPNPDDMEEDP
The settings on record: at 0.1 µM.

Assay [3] deals with T2, Serine/threonine-protein kinase D3 (Homo sapiens). The note with it: at 1 µM.
Assay [4] concerns the target T3, cGMP-dependent protein kinase 1 (Homo sapiens) (UniProt Q13976).
T3 sequence (whole entry): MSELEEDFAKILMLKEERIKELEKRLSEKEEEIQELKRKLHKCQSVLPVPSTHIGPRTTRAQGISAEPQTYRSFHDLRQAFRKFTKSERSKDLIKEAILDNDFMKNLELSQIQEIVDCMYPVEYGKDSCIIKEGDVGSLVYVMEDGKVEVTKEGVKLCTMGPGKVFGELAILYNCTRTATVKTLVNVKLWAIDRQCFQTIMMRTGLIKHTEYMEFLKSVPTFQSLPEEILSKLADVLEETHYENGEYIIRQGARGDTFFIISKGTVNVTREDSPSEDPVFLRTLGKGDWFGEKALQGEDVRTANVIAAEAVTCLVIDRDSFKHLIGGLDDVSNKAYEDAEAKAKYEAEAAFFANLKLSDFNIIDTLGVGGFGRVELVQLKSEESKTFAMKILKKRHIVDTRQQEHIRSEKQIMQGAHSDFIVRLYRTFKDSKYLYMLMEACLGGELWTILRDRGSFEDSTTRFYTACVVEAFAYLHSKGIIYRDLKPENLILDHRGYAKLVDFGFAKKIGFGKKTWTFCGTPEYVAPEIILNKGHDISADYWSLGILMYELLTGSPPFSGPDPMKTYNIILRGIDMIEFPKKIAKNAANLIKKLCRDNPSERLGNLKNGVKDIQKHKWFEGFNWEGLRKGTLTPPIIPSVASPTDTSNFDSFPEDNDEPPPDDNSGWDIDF
The settings on record: at 0.1 µM.

Assay [5] addresses T3, cGMP-dependent protein kinase 1 (Homo sapiens). The settings on record: at 1 µM.
Assay [6] has as its target T4, cGMP-dependent protein kinase 2 (Homo sapiens) (UniProt Q13237).
T4 sequence (whole entry): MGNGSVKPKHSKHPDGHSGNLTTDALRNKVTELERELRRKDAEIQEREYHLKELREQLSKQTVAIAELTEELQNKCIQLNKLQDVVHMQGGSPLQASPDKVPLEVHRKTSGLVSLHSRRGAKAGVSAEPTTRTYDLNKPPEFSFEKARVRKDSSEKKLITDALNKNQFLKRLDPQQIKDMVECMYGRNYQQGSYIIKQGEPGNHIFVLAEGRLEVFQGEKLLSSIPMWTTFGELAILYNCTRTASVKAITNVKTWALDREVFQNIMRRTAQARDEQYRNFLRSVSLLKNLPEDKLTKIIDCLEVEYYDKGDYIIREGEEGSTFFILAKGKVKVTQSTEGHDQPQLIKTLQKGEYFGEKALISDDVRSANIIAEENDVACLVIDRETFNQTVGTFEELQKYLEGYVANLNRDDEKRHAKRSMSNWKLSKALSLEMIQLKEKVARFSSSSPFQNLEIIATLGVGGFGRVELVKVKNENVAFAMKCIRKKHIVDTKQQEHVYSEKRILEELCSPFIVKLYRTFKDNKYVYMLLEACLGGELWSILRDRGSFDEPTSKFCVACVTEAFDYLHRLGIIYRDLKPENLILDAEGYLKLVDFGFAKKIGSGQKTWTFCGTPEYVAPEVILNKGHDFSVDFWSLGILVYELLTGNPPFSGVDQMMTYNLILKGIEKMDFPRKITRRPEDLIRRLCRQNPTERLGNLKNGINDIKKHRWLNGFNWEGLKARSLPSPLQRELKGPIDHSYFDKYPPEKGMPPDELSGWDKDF
The settings on record: at 0.1 µM.

The target of assay [7] is T4, cGMP-dependent protein kinase 2 (Homo sapiens). The settings on record: at 1 µM.
Assay [8] concerns the target T5, cAMP-dependent protein kinase catalytic subunit PRKX (Homo sapiens) (UniProt P51817).
T5 sequence (whole entry): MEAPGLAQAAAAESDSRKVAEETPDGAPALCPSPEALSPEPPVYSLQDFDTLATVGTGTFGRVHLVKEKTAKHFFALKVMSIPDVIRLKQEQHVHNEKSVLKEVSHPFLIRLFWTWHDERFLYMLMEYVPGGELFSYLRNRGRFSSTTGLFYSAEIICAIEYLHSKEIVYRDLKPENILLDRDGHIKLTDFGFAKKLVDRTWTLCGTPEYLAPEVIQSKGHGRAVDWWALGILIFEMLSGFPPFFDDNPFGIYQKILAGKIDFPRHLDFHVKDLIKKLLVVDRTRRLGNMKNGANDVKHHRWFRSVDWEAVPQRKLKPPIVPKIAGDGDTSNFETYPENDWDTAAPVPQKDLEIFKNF
The note with it: at 0.1 µM.

Assay [9] addresses T5, cAMP-dependent protein kinase catalytic subunit PRKX (Homo sapiens). The note with it: at 1 µM.
The target in assay [10] is Rho-associated protein kinase 1 (Homo sapiens) (UniProt Q13464). The settings on record: at 0.1 µM.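 Note: values are mean percent inhibition of ROCK1.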
Sequence of Rho-associated protein kinase 1 (Homo sapiens) (Q13464 2-1354 limits assumed): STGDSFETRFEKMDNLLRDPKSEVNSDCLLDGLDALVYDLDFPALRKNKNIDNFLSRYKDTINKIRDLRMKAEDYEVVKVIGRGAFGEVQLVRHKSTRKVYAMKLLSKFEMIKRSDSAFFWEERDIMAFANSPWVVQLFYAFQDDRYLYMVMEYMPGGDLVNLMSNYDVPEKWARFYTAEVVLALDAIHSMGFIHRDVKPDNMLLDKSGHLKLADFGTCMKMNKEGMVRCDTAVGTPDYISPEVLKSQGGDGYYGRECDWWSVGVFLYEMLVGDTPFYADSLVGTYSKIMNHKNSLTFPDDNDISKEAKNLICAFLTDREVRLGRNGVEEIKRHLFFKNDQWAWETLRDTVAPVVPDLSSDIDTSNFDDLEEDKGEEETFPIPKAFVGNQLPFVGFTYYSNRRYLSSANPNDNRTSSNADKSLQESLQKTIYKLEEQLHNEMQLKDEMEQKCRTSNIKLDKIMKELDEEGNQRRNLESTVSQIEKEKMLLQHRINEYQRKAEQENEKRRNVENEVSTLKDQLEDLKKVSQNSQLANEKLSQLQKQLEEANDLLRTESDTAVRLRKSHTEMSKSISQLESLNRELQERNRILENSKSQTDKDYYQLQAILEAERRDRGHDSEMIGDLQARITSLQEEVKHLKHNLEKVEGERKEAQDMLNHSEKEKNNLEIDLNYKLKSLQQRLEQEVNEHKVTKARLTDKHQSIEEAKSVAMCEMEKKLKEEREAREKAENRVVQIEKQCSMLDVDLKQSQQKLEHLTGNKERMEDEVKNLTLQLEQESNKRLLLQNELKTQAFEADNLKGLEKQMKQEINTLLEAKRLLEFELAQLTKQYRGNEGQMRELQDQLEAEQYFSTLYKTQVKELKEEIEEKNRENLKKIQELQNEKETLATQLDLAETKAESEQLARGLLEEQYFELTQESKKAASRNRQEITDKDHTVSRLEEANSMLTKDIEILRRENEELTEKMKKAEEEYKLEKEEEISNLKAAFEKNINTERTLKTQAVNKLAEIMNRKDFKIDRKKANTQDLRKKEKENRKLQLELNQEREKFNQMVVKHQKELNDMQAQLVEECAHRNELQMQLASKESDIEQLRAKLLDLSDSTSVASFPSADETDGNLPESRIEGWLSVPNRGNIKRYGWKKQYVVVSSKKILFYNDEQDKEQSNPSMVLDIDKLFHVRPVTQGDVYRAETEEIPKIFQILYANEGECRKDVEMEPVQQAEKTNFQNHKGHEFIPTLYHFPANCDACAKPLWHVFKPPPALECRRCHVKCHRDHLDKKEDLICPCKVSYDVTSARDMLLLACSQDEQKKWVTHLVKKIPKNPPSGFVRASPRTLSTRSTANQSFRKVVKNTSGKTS

Turning to `CCS(=O)(=O)c1ccc(OC)c(Nc2ncc(-c3cccc(OC)c3)o2)c1`, the inhibition in [1] was 3.71%; in assay [2], 3.28%; in [3], 3.64%; in assay [4], 1.45%; in assay [5], 2.34%; in [6], 0.25%. For the same compound, the inhibition in assay [7] is 2.95%; in assay [8], 0.28%; in [9], -2.35%; in assay [10], 0.26%.

With `COC(=O)Nc1nc2cc(Oc3ccc(NC(=O)Nc4cccc(Br)c4)cc3)ccc2[nH]1`, the inhibition stood at 4.58% in assay [1]; 2.07% in [2]; 3.88% in assay [3]; 1.83% in assay [4]; 2.02% in assay [5]; 0.8% in assay [6]. For the same compound, the inhibition in assay [7] was 2.14%; in assay [8], 1.95%; in [9], 1.14%; in [10] it was 2.54%.

On to `Nc1nccc(C#Cc2cncnc2Nc2ccc(OCc3cccc(F)c3)c(Cl)c2)n1`, for which the inhibition in [1] is 5.62%; in assay [2], 5.15%; in [3], 5.74%; in assay [4], 2.37%; in [5], 5.43%; in [6] it was 1.99%. The inhibition was 7.43% in assay [7], 0.49% in assay [8], -0.22% in assay [9] and 0.91% in assay [10].

For `c1ccc(Cc2nc3ccc(Nc4ncnc5ccccc45)cc3[nH]2)cc1`, the inhibition in [1] came out at 4.57%; in [2], 3.17%; in assay [3], 5.52%; in assay [4], 1.14%; in [5] it was 4.46%; in assay [6] it was 1.61%. The inhibition was 6.41% in [7], 0.98% in [8], 1.89% in assay [9] and 0.25% in [10].

As for `O=C1Nc2ccccc2/C1=C/Nc1ccc2[nH]c(=O)[nH]c2c1`, the inhibition in assay [1] worked out at 14%; in assay [2], 5.54%; in assay [3], 11.7%; in [4] it was 1.49%; in [5], 6.34%; in assay [6], 3.41%. Besides, the inhibition in [7] came out at 13.8%; in assay [8] it was 2.23%; in assay [9], 8.47%; in assay [10], 0.24%.

As to `CN(c1ccc(NC(=O)Nc2ccc(OC(F)(F)F)cc2)cc1)c1ccnc(Nc2cccc(S(N)(=O)=O)c2)n1`, the inhibition is 3.78% in assay [1]; 3.1% in assay [2]; 3.42% in assay [3]; -0.15% in [4]; 0.56% in assay [5]; 0.76% in [6]. Also, the inhibition in assay [7] is -0.82%; in assay [8], 0.6%; in assay [9], 0%; in assay [10], -0.35%.

In the case of `N#Cc1c(NC(=O)c2ccccc2F)sc2c1CCCC2`, the inhibition in assay [1] is 1.58%; in [2], -2.11%; in [3], -0.58%; in [4], -2.04%; in assay [5] it was -0.46%; in [6], -1.17%. Moreover, the inhibition in [7] was -0.91%; in assay [8], -0.74%; in assay [9], -0.83%; in assay [10], -0.67%.

For the compound `Cc1ccc2c(-c3ccnc(Nc4cccc(C(F)(F)F)c4)n3)c(-c3ccccc3)nn2n1`, the inhibition in assay [1] was 56.8%; in assay [2], 11.6%; in assay [3] it was 51.5%; in [4], 3.11%; in [5] it was 5.07%; in assay [6], 3.26%. Besides, the inhibition worked out at 4.35% in [7], 2.65% in assay [8], 2.54% in [9] and 3.08% in [10].

Regarding `CN(C)C(=O)O[C@H]1CN[C@H](C#Cc2cc3ncnc(Nc4ccc(OCc5cccc(F)c5)c(Cl)c4)c3s2)C1`, the inhibition in assay [1] was 1.92%; in assay [2], 2.56%; in [3], 2.75%; in assay [4], 2.24%; in assay [5], 6.88%; in assay [6], -0.06%. The inhibition in [7] came to 5.82%; in assay [8] it was 1.35%; in assay [9], 3.67%; in assay [10], 1.82%.
